JMJD2A Tudor inh: JMJD2A Tudor domain (human) inhibition; O75164; AlphaScreen JMJD2A-Tudor / H3K4me3 peptide binding; Potency, µM (series often up to 114 µM), inactives show top-dose activity change, negative = inhibition, most hits filed as inhibitors; actives 4.4% (n = 390,000); AID 504339; further: potency means the concentration at half of the fitted maximal effect; on the % scale 0 is the no-effect control and ±100 the full control effect; nearly all actives have a fitted effect of over 50% in size
Target sequence (O75164 whole entry, looked up, the tested form may be a part): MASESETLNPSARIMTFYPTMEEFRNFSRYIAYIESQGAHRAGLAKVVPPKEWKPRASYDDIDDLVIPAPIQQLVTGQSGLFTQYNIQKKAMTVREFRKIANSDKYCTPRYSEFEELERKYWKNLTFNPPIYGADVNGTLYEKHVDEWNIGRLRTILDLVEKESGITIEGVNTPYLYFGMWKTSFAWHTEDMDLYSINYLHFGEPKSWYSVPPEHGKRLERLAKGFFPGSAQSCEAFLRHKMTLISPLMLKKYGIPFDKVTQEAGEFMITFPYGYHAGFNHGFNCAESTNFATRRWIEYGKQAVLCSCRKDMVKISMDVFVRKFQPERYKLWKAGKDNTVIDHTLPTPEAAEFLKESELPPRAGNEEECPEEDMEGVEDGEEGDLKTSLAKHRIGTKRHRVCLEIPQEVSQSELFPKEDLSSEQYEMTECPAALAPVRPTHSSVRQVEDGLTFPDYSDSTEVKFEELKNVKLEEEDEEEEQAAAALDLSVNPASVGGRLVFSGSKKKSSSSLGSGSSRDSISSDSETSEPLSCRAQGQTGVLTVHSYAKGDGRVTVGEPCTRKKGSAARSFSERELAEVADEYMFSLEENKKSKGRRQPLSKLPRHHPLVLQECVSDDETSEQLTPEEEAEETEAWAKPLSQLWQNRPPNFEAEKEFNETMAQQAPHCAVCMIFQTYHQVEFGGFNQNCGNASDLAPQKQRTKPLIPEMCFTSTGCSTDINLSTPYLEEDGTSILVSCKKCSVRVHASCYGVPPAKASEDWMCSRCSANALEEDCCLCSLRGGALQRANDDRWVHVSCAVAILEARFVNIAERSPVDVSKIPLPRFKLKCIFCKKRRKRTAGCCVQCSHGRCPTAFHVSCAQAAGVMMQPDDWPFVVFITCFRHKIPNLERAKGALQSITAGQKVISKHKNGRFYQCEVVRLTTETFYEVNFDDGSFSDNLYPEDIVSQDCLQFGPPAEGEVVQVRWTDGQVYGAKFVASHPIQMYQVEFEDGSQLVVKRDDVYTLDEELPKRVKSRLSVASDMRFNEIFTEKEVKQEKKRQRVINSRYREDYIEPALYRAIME
GLS inh: glutaminase GLS (human) inhibition; actives 0.21% (n = 410,000); AID 624170; Potency, µM (titrated, usually from 45.5 µM), for inactives: at the highest dose activity change, negative = inhibition, most hits filed as inhibitors; O94925; GLS enzymatic activity, qHTS titration; further: potency means the concentration at half of the fitted maximal effect; on the % scale 0 is the no-effect control and ±100 the full control effect
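Coupled fluorescence readout: glutamate oxidase/HRP/Amplex Red detect glutamate formed by hKGA from L-glutamine (1 mM solution added). Buffer 45 mM KH2PO4 pH 8.2, 0.02% Tween-20; reads at t0 and 30 min RT.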
G9a inh-1: inhibitors of human histone lysine methyltransferase G9a | G9a H3K9 monomethylation, AlphaScreen, 2 h | Potency, µM (highest dose often 102 µM), without a hit: at the top dose activity, negative = inhibition, hits mostly inhibitors | actives 8.8% (n = 350,000); further: potency means the concentration at half of the fitted maximal effect; on the % scale 0 is the no-effect control and ±100 the full control effect; nearly all actives have a fitted effect of over 75% in size
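Compounds were preincubated with 20 nM G9a for 15 min, after which biotinylated H3K9 peptide (500 nM) and SAM (20 uM) started a 2 h room-temperature reaction. Monomethylated product was quantified by antibody-based AlphaScreen chemiluminescence.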
BAZ2B inh: blocks human BAZ2B | Q9UIF8 | AlphaScreen BAZ2B-H3K14Ac peptide displacement | Potency, µM (doses to about 114 µM), without a hit: top-dose activity change, negative = inhibition, usual class: inhibitors | actives 4.4% (n = 360,000); further: potency means the concentration at half of the fitted maximal effect; on the % scale 0 is the no-effect control and ±100 the full control effect; nearly all actives have a fitted effect of over 60% in size
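AlphaScreen luminescence quantifies BAZ2B engagement of H3K14Ac peptide; the protein and biotinylated peptide are both at 50 nM final, buffer PBS pH 7.4 with 0.01% Tween-20, all steps at room temperature.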
HP1b chromo inh: inhibitors of HP1-beta chromodomain binding to methylated histone tails; P83916; AlphaScreen HP1-beta / biotin-H3K9me3 peptide binding; Potency, µM (doses to about 114 µM), without a hit: at the highest dose activity change, negative = inhibition, usual class: inhibitors; actives 0.56% (n = 390,000); AID 540317; further: potency means the concentration at half of the fitted maximal effect; nearly all actives have a fitted effect of over 70% in size
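Compound inhibition of the preformed complex between 50 nM HP1-beta and 50 nM biotinylated H3K9me3 peptide was read by AlphaScreen. Buffer was PBS pH 7.4 with 0.01% Tween-20. Incubations ran 30 min at room temperature, with 10 ug/mL donor/acceptor beads.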
JMJD2E confirm: confirmation of inhibitors of human JMJD2E demethylase; Potency, µM (top dose mostly 56.8 µM), without a hit: at the top dose activity change, negative = inhibition, most hits filed as inhibitors; AID 2677; actives 93% (n = 140); shares compounds with JMJD2A Tudor inh; Recombinant JMJD2E, FDH-coupled NADH fluorescence (FDH is formaldehyde dehydrogenase)
FDH inh: counter-screen for JMJD2E inhibitors: Pseudomonas putida formaldehyde dehydrogenase; shares compounds with JMJD2A Tudor inh; FDH enzyme assay, NADH fluorescence kinetic; Potency, µM (doses to about 56.7 µM), for inactives: top-dose activity, negative = inhibition, usual class: inhibitors; actives 10% (n = 140); AID 2680
G9a inh-2: inhibits human G9a histone lysine methyltransferase, hit confirmation; actives 89% (n = 370); G9a H3K9 monomethylation, AlphaScreen, 2 h; shares compounds with JMJD2A Tudor inh; AID 588344; Potency, µM, actives largely listed as inhibitors; further: potency means the concentration at half of the fitted maximal effect; nearly all actives have a fitted effect of over 65% in size
RGS4 inh: confirmation of human RGS4 inhibitors; shares compounds with JMJD2A Tudor inh; RGS4 GAP activity, Transcreener GDP fluorescence polarization; Potency, µM, most hits filed as inhibitors; actives 80% (n = 25); AID 602388
The depositor's hits bear a star; ? = inconclusive; · = not tested or not shown; [ ] = another dose, or the depositor's remark. Hits are enriched below; roughly 10% of the tested compounds scored in any of these assays. The call rests on the fitted dose curve; in most records, active means well fitted curve in the direction sought with a large enough effect; inconclusive means small, poorly fitted or top-dose-only effect, or another doubt; inactive means no such curve, though single readings can be large; an effect the other way counts as inactive or inconclusive.

SMILES	JMJD2A Tudor inh	GLS inh	G9a inh-1	BAZ2B inh	HP1b chromo inh	G9a inh-2	others
c1ccc(-c2ccc(N3CCCC4(CCNCC4)C3)cc2)cc1	·	·	-46.2%[12.7 µM]	·	·	·	RGS4 inh=26.7*
CCOC(=O)C1=CN(Cc2ccco2)S(=O)(=O)N(C)C1c1ccc2ccccc2c1 (stereo not given)	-13.0%	-25.2%	·	·	61.0%	·
Cn1c(SCC(=O)NC2CCCCC2)nnc1-c1cccc(N)c1	-5.7%	1.3%	1.58µM*	7.3%	29.1%	2.83*
Oc1ccc(NCc2ccccc2OCc2ccccc2)cc1	56.2µM*	?	1.78µM*	28.2µM*	?	5.76*
COc1cc(OC)c(NC(=O)Nc2cccc(OCc3cc(=O)n4ccccc4n3)c2)cc1Cl	-35.1%	-16.2%	?	-37.0%	14.0%[57 µM]	·
CCOCCOC(=O)c1[nH]c2c(c1C)C(=O)CC(c1ccc(N(C)C)cc1)C2 (stereo not given)	?	5.0%	?	?	3.1%	?
Cc1ccc(O)c(NC(=O)c2noc3c2CCCC3)c1	-13.0%	29.1%	10.5%[59 µM]	0.4%	11.8%	·
COc1ccc(C2CC(=O)C(C=NCCN3CCN(C(=S)Nc4ccccc4)CC3)=C(O)C2)cc1OC (stereo not given)	-17.9%	1.2%	?	-4.0%	5.8%	·
COC(=O)c1ccccc1NC(=O)Cn1c(SC)c(F)cnc1=O	-3.7%	4.2%	0.562µM*	-1.1%	37.6%	8.93*
CCN(CC)c1ccc(NC(=O)Nc2cccc(C(C)=O)c2)cc1	35.5µM*	60.1%	1.78µM*	31.6µM*	-69.1%	3.17*
CCc1ccc2oc(-c3cc(N)ccc3O)nc2c1	-35.2%	34.8%	?	-4.7%	3.8%	?
O=C(Cc1ccccc1)NCc1n[nH]c(=S)n1-c1ccc(Br)cc1	?	?	?	-17.8%	7.9%	·
O=C(C(Cl)Cl)N1CCN(Cc2ccccc2)CC1	6.1%	-2.0%	-5.9%	-2.2%	29.6%	·
Cc1nn(-c2ccccc2)c2ncc(C(=O)c3cc(Cl)ccc3O)cc12	?	-2.7%	0.794µM*	?	-7.1%	11.2*
Cc1ccc(-n2ncc(C(=O)NCc3ccccc3)c2C2CCN(C(=O)OC(C)(C)C)CC2)cc1	-21.7%	-9.0%	?	3.1%[57.1 µM]	12.4%	·
CCCn1c(CNc2ccccc2O)nc2ccccc21	?	20.5%	?	?	-7.0%	11.2*
CCOc1ccccc1C(=O)Oc1c(S(=O)(=O)c2ccc(C)cc2)c(C)nn1-c1ccccc1	-14.0%	?	?	?	23.9%	·
Oc1c(C(Nc2nccs2)c2ccc(C(F)(F)F)cc2)ccc2cccnc12 (stereo not given)	44.7µM*	-22.5%	-6.1%	10.4%	9.8%	·	JMJD2E confirm=22.4µM*;FDH inh=-26.0%
O=C(OCC(=O)c1ccccc1Br)c1ccccn1	8.91µM*	10.9%	?	10µM*	2.8%	1.59*
COc1ccccc1Nc1ncc(-c2cccs2)s1	?	31.8%	?	?	?	·	RGS4 inh=?
CCn1c(SCC(=O)Nc2sc3c(c2C#N)CCCC3)nnc1-c1ccco1	-11.6%	2.6%	?	4.7%	59.6%	28.3*
Nc1nc(SCC(=O)Nc2cccc([N+](=O)[O-])c2)n[nH]1	-20.7%	9.4%	·	·	-16.2%	·
COc1cccc(NC(=O)Cc2nnc(SCC(=O)c3ccccc3)n2C)c1	-11.8%	-1.1%	0.355µM*	10.7%	24.2%	0.71*
O=C(CSC1=NCCS1)N1CCc2ccccc21	14.5%	-0.6%	?	-0.9%	21.4%	1.59*
C/C(=N\NC(=O)CNc1cccc(C(F)(F)F)c1)c1ccc(Br)cc1	2.1%	-4.9%	-43.1%[59 µM]	-7.9%	22.0%	·
SMILES	JMJD2A Tudor inh	GLS inh	G9a inh-1	BAZ2B inh	HP1b chromo inh	G9a inh-2	others
COc1ccc(OC)c(NC(=O)CCCc2ccccc2)c1	-11.6%	1.8%	·	-7.2%	21.0%	·
COc1ccc(-c2cn3nc(SCC(=O)Nc4cccc(C)c4C)ccc3n2)cc1	-6.8%	1.2%	-0.6%[59 µM]	4.4%	30.3%[57 µM]	·
COc1ccc(CCNC[C@H](O)COc2cccc(C)c2)cc1OC	·	-0.3%	·	·	·	·
CCC(=O)OCC(=O)C1(OC(=O)CC)C(C)CC2C3C(Cl)CC4=CC(=O)C=C[C@@]4(C)C3C(O)C[C@@]21C (stereo not given in full)	·	·	-23.2%[2.33 µM]	·	·	·
Cc1ccsc1/C=N/N1CCOCC1	-21.4%	1.5%	-1.9%	-18.4%	2.4%	·
CCc1ccc(C2c3c(-c4cc(C)ccc4O)n[nH]c3C(=O)N2Cc2cccnc2)cc1 (stereo not given)	?	9.5%	13.9%[59 µM]	-26.3%	11.1%	·
CCOc1cc(/C=N/Nc2nc(C)cc(=O)[nH]2)ccc1O	-14.4%	30.6%	-34.8%[2.33 µM]	-8.5%	38.6%	·
CC(C)OCc1ccc(C(=O)N2CCN(S(=O)(=O)c3ccc(Br)s3)CC2)cc1	-0.3%	-0.5%	?	-4.7%	57.5%	44.7*
S=C1SCN(CCc2ccccc2)CN1CCc1ccccc1	·	3.6%	·	·	·	·
COc1ccccc1-c1nccc(NCc2cnc(C)cn2)n1	·	·	·	·	·	·	RGS4 inh=26.7*
COc1ccc(CCNC(=O)c2noc(C)c2[N+](=O)[O-])cc1OC	-0.3%	0.0%	17.3%	-32.0%	33.1%	·
O=C(COc1ccc(Cl)cc1)Nc1nnc(S(=O)(=O)N2CCc3ccccc32)s1	?	13.7%	0.891µM*	?	-8.6%	44.7*
COC(=O)c1cc(NCc2ccc3c(c2)OCO3)ccc1N1CCOCC1	?	24.6%	?	?	-8.7%	12.6*
Cc1ccc(CNc2ncnc3ccc(-c4ccc5c(c4)OCO5)cc23)s1	-25.9%	·	·	·	·	·
CCOc1cc(CN2CCN(S(=O)(=O)c3ccc(C)cc3)CC2)ccc1OC	25.1µM*	-7.6%	0.891µM*	50.1µM*	?	32.4*

Screening data as filed in PubChem.
